Positions count from the first letter of the chain named. Over roughly 5,800 sequences, “enrichment r” has its median near 0.54; the highest 2% begin near 16. The full list was thinned out, with the highest values kept by preference.
B1: chr14:95709946:95710881:-|three_prime_utr|ENSG00000100721|control|control|control (ssRNA)
RNA: GGGAGUUCUACAGUCCGACGAUCUCUGGGAGGAAUGGACAGACAGAGGAUGAGCUCUACCCAGGGCCUGCAGGACCUGCCUGUAGCCCACUCUGCUCGCCUUAGCACUACCACUCCUGCCAAGGAGGAUUCCAUUUGGCAGAGCAACAGAGGAUUGAGCAUCA
B2: chr5:138873012:138874556:-|CDS|ENSG00000146006|control|control|control (ssRNA)
RNA: GGGAGUUCUACAGUCCGACGAUCUUUAUUAUUUUUAUAGUGUUCAUCUCCAGGAAGUGCUGCCCUCCCACUUUAAGAAGAAUUAGGCAGUGCUCAAUGGUUCAGAACCACAGGCAGCUCCGAUCCCAAACACGACUCCAUAUGCAACAGAGGAUUGAGCAUCA
B3: chr5:72207278:72207408:+|3pUTR|ENSG00000131711|msi1_unk|total|mutant (ssRNA)
RNA: GGGAGUUCUACAGUCCGACGAUCAGAGAACAAUGACCUCAUUUUAUUUUCUAUGUCCGUUAUUUAUUUCAAAAUUAACAUUUCCGUUGAUUUUUGUCUGAUAAGUCUAUGUUUUGCACUGCUAACUAUGAUGAGGGUUUAAAACAACAGAGGAUUGAGCAUCA
B4: chr1:93866283:93869944:-|three_prime_utr|ENSG00000067334|control|control|control (ssRNA)
RNA: GGGAGUUCUACAGUCCGACGAUCUUUAUUUACUUAUUAAAGACGUUUGGAAAACUAACACCAUCAUCUAAAUUAAUUUACCAUAGACUGGCCCUGUUCAUACAGGAAUUUGUAUUUGGAAAAAGUUGAUUUGAGAAUCGAUUACAACAGAGGAUUGAGCAUCA
B5: chr16:30603633:30603734:-|3pUTR|ENSG00000156853|unk|total|mutant (ssRNA)
RNA: GGGAGUUCUACAGUCCGACGAUCGUUAAGUACCACAUUCUCCUCUAAACCUUGCCUACGACAUGUUUAAUACUUCAUCUACACCGCAGCCCUUCAGAUAAUCACAACCACUUUGCCCCCAAGUUUUCAGGUUAAGCCGCAUGACAACAGAGGAUUGAGCAUCA
B6: chr2:32224452:32224765:-|three_prime_utr|ENSG00000091106|control|control|control (ssRNA)
RNA: GGGAGUUCUACAGUCCGACGAUCUCGUGUGAGCAGUGAUGGAUGGCUUGCCUUCAUGGGUGUAUUUGAGAAUCUUAAGCAAUUAGUGUUUUUUGACUUUAGUACUAAAGAAUUUCUACCUGAUCCAGCAUUAGUCAGAAAACUCAACAGAGGAUUGAGCAUCA
B7: ENSG00000198589:be:win_6851|CDS|ENSG00000198589|bound_else_gene|NA|bound_elsewhere_windowed (ssRNA)
RNA: GGGAGUUCUACAGUCCGACGAUCAAGUUCCAAAGUUUCACUAUGGUACUCAUUACUCAACUGCAAGUUUUGUUCUUGCAUGGCUGCUAAGAAUAGAACCCUUUACAACUUAUUUCCUAAAUUUGCAAGGAGGCAAAUUUGAUCCAACAGAGGAUUGAGCAUCA
B8: chr9:15474029:15474130:-|CDS|ENSG00000164985|unk|FALSE|unique (ssRNA)
RNA: GGGAGUUCUACAGUCCGACGAUCAAGAAAAGAGCCGGAUAAAAAAGAGGGGAAGAAAGAAGUUGAAUCAAAAAGGAAAAAUUUAGCUAAAACAGGGGUUACUUCAACCUCCGAUUCUGAAGAAGAAGGAGAUGAUCAAGAAGGCAACAGAGGAUUGAGCAUCA
B9: chr12:57516587:57516808:-|three_prime_utr|ENSG00000175197|control|control|control (ssRNA)
RNA: GGGAGUUCUACAGUCCGACGAUCCCCCCACUUGGGCCACACUACCCACCUUUCCCAGAAGUGGCUACUGACUACCCUCUCACUAGUGCCAAUGAUGUGACCCUCAAUCCCACAUACGCAGGGGGAAGGCUUGGAGUAGACAAACAACAGAGGAUUGAGCAUCA
B10: chr4:65323451:65323552:-|3pUTR|ENSG00000145242|msi1|total|mutant (ssRNA)
RNA: GGGAGUUCUACAGUCCGACGAUCAUCAAGAAAAAGUACAAUACAGGGUGUAUAUUUAUUUUUUGUGUUAUAAAGUUUACUUUCCGUUGCUCUUCCCGAGAUUAUCCGGUAAUAAAUGUGUAUAUACUGUAUAAUUUGCAAUAUCAACAGAGGAUUGAGCAUCA
B11: chr8:42175261:42175472:-|3pUTR|ENSG00000104368|msi1|FALSE|unique (ssRNA)
RNA: GGGAGUUCUACAGUCCGACGAUCGUAUUCCUUUUGUGUACAGUGUGUAAAGUGUAAAUCCUUUUUCUUUAUAAACUUUAGAGUAGCAUGAGAGAAUUGUAUCAUUUGAACAACUAGGCUUCAGCAUAUUUAUAGCAAUCCAUGCAACAGAGGAUUGAGCAUCA
B12: chr5:132696315:132696416:-|3pUTR|ENSG00000131437|msi1|FALSE|unique (ssRNA)
RNA: GGGAGUUCUACAGUCCGACGAUCGUUGUACUACUACUCUUCAAUUGUACUGUGCAGGGAAGUUGGGGGAACAGUUCAUACUAUAGAGAGUUACAGUUUAGAUGUAUGUGUAAAUCGAUUAGCUAUUUAUCCAACUACUGUAUACAACAGAGGAUUGAGCAUCA
B13: chr5:141515350:141515460:-|3pUTR|ENSG00000131504|msi1_unk|FALSE|overlapping (ssRNA)
RNA: GGGAGUUCUACAGUCCGACGAUCCUCAGCUUUCCAUCCCCAGCUAGGAAGAAAGAAUGGCACUCUUGGGCUUGGCCCAGAAUUAGAGUUAUUAGAGCAAGAGAGAGCUUAGGAAGCAUGAGGGCAACUAUAGUGAGGCCUUAUCAACAGAGGAUUGAGCAUCA
B14: chr5:132696315:132696416:-|3pUTR|ENSG00000131437|msi1|total|mutant (ssRNA)
RNA: B12 RNA with U83C, A84C, U98C, A99C, U119C, A120C
B15: chr5:138184526:138184629:+|CDS|ENSG00000112984|unk|FALSE|unique (ssRNA)
RNA: GGGAGUUCUACAGUCCGACGAUCGUGCAUGCCCCACCUAUGCAACUGGGAUUCCCAUCCCUGCACUCGUUCAUCAAGGAACAUAGUCUUCAGGUAUCCCCCAGCUUAGAGAAAGGGGCUAAGGCAGACACAGGCCUUGAUGAUCAACAGAGGAUUGAGCAUCA
B16: chr8:6757792:6757893:+|3pUTR|ENSG00000155189|msi1|FALSE|unique (ssRNA)
RNA: GGGAGUUCUACAGUCCGACGAUCAUUUAUUACAACUUGACAGCUCCAAGCUCUUAUUACUAAAGUAUUUAGUAUCUUGCAGCUAGUUAAUAUUUCAUCUUUUGCUUAUUUCUACAAGUCAGUGAAAUAAAUUGUAUUUAGGAACAACAGAGGAUUGAGCAUCA
B17: chr8:103332422:103332528:+|3pUTR|ENSG00000164930|msi1|FALSE|unique (ssRNA)
RNA: GGGAGUUCUACAGUCCGACGAUCUUUUUUAACAUUUAGAAUAUUACAUUUUGUAUUAUACAGUACCUUUCUCAGACAUUUUGUAGAAUUCAUUUCGGCAGCUCACUAGGAUUUUGCUGAACAUUAAAAAGUGUGAUAGCGAUACAACAGAGGAUUGAGCAUCA
B18: chr5:141515350:141515460:-|3pUTR|ENSG00000131504|msi1_unk|total|mutant (ssRNA)
RNA: B13 RNA with U44C, A45C, U83C, A84C, U92C, A93C, U109C, A110C, U130C, A131C
B19: chr8:103332422:103332528:+|3pUTR|ENSG00000164930|msi1|total|mutant (ssRNA)
RNA: B17 RNA with U36C, A37C, U83C, A84C, U106C, A107C, U136C, A137C
B20: chr8:42175261:42175472:-|3pUTR|ENSG00000104368|msi1|total|mutant (ssRNA)
RNA: B11 RNA with U78C, A79C, U83C, A84C, U114C, A115C, U132C, A133C
B21: chr7:80742675:80742739:-|3pUTR|ENSG00000075223|msi1_unk|FALSE|overlapping (ssRNA)
RNA: GGGAGUUCUACAGUCCGACGAUCGUAGCUUGACAAUUCAGUGACUUAAUAUCUAUUCCAUUUGUAUUGUACAUAAAAUUUUCUAGAAAUACACUUUUUUCCAAAGUGUAAGUUUGUGAAUAGAUUUUAGCAUGAUGAAACUGUCAACAGAGGAUUGAGCAUCA
B22: chr11:70485313:70487720:-|CDS|ENSG00000162105|control|control|control (ssRNA)
RNA: GGGAGUUCUACAGUCCGACGAUCUGGGGCGACGUCACAGAGAUCAAAAGCCCGAUUCUCUCAGGCCCAAAGGCAAACGUUAUUAGUGAAUUGAACUCUAUCCUACAGCAAAUGAACCGAGAGAAAUUGGCAAAGCCGGGGGAACAACAGAGGAUUGAGCAUCA

Each binder was assayed against MSI1 full-length (mouse, UniProt Q61474 1-362) (assay: nsRBNS (natural sequence RNA bind-n-seq); RBNS binding buffer (assumed for nsRBNS): 25 mM Tris pH 7.5, 150 mM KCl, 3 mM MgCl2, 0.01% Triton X-100, 500 ug/ml BSA, 20 U/ml SUPERase-In, 4 C; UNK is unkempt and MSI1 is Musashi-1; names of the RNAs are library labels; protein concentration not given here; high values mean tight binding).
MSI1 full-length, sequence (Q61474 whole entry): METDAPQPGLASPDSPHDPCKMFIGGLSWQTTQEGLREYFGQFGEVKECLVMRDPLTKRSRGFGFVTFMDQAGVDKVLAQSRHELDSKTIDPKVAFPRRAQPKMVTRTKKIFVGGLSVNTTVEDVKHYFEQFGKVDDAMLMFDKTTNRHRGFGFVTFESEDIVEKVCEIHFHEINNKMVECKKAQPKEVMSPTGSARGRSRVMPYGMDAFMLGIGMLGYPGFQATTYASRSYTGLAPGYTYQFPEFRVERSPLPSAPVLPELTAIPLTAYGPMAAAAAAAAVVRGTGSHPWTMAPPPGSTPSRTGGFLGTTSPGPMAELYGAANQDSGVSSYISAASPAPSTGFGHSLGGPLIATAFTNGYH

Row | Binder | binding signal [enrichment R]
1 | B1 | 0.347
2 | B2 | 1.88
3 | B3 | 0.411
4 | B4 | 0.451
5 | B5 | 1.38
6 | B6 | 3.3
7 | B7 | 0.297
8 | B8 | 0.83
9 | B9 | 0.549
10 | B10 | 1.51
11 | B11 | 33.5
12 | B12 | 19.9
13 | B13 | 28.2
14 | B14 | 0.609
15 | B15 | 0.612
16 | B16 | 1.46
17 | B17 | 51.5
18 | B18 | 0.337
19 | B19 | 0.818
20 | B20 | 0.424
21 | B21 | 6.36
22 | B22 | 0.762

Reference: PMC12136788
